Five compounds from PubChem BioAssay (EPA / NIEHS) can be followed below.

Test [1] is described as follows: ATG_GLI_CIS: Attagene CIS-FACTORIAL HepG2 Assay for human Zinc Finger Protein GLI1 (AID 2282945). The following applies: HepG2, Attagene cis-factorial reporter mRNA, GLI element; actives raise or lower the signal. Put shortly:
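Bidirectional curve fits relative to DMSO, using reporter mRNA levels from RT-PCR plus capillary electrophoresis. Cells were HepG2 transiently carrying cis-regulated reporter constructs, harvested 24 h after dosing.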

Test [2] deals with Bile acid receptor (Homo sapiens) (UniProt Q96RI1). As to the kind of experiment: ATG_IR1_CIS: Attagene CIS-FACTORIAL HepG2 Assay for human Nuclear Receptor Subfamily 1 Group H Member 4 (NR1H4), IR1 submotif (AID 2282946). The following applies: IR1 reporter transcription, actives raise or lower the signal. Put shortly:
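HepG2 cells transiently transfected with multiplexed cis-element reporter units read endogenous transcription factor activity. After 24 h compound exposure, reporter mRNA was quantified by RT-PCR, fluorescent labelling, HpaI digestion and capillary electrophoresis; bidirectional fitting versus DMSO baseline.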

Test [3] is described as follows: ATG_GRE_CIS: Attagene CIS-FACTORIAL HepG2 Assay for human Glucocorticoid Response Elements (GRE) (AID 2282947). Particulars: HepG2 GRE cis-reporter, Attagene multiplex mRNA; actives raise or lower the signal. An outline of the steps:
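Multiplexed cis-reporter mRNA induction, HepG2, 24 h post-dose. RT-PCR, FAM-labelled, HpaI-digested amplicons by CE. Bidirectional fit vs DMSO.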

The nature of test [4]: ATG_ISRE_CIS: Attagene CIS-FACTORIAL HepG2 Assay for human Interferon Regulatory Factor 1 (IRF1) binding to an Interferon-Stimulated Response Element (ISRE) (AID 2282948). The following applies: HepG2 ISRE cis-reporter (Attagene), mRNA transcription readout; actives raise or lower the signal. Put shortly: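 Endogenous transcription factor activity read as reporter transcript abundance via RT-PCR and capillary electrophoresis. HepG2 cells transiently transfected, 24 h chemical exposure. Gain or loss fitted against DMSO baseline.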

The nature of test [5]: ATG_M_32_CIS: Attagene CIS-FACTORIAL HepG2 Assay for M32 Transcription Factor (Internal Marker) (AID 2282949).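 Note: background control marker of the multiplexed CIS panel rather than a real target.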 Particulars: HepG2 Attagene cis-factorial M32 reporter, mRNA; actives raise or lower the signal. An outline of the steps:
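Using DMSO as baseline, bidirectional curve fits were applied to reporter mRNA signals. These came from transiently transfected HepG2 cells exposed for 24 h, with RNA analysed by RT-PCR, FAM primer extension, HpaI digestion and CE.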

Test [6] can be described thus: ATG_M_06_CIS: Attagene CIS-FACTORIAL HepG2 Assay for M06 Transcription Factor (Internal Marker) (AID 2282950). Particulars: HepG2 Attagene CIS-FACTORIAL M06 internal marker reporter; actives raise or lower the signal. Put shortly:
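One of many multiplexed endpoints: HepG2 reporter mRNA after 24 h dosing, detected by RT-PCR and capillary electrophoresis fluorescence; gain or loss of signal analysed against DMSO.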

Test [7] deals with Hypoxia-inducible factor 1-alpha (Homo sapiens) (UniProt Q16665). The test can be described thus: ATG_HIF1a_CIS: Attagene CIS-FACTORIAL HepG2 Assay for human Hypoxia Inducible Factor 1 (HIF1A) (AID 2282951). Particulars: HepG2 Attagene cis-factorial HIF1a reporter transcription; actives raise or lower the signal. Put shortly:
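After 24 h chemical exposure of reporter-transfected HepG2 cells, reporter cDNA was PCR-amplified, labelled by 6-FAM primer extension (2 min 95 C, 20 s 68 C, 10 min 72 C), HpaI-cut (2 h, 37 C) and analysed by CE.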

Test [8] addresses Hepatocyte nuclear factor 6 (Homo sapiens) (UniProt Q9UBC0). As to the kind of experiment: ATG_HNF6_CIS: Attagene CIS-FACTORIAL HepG2 Assay for human Hepatocyte Nuclear Factor 6 (HNF6) (AID 2282952). Particulars: HepG2 Attagene cis-factorial HNF6 reporter transcription; actives raise or lower the signal. Put shortly:
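Using cis-element reporters in HepG2 liver cells, the assay tracks endogenous factor-driven transcription 24 h post-dosing. Signal comes from 6-FAM-labelled, HpaI-digested RT-PCR fragments, with gain or loss scored against DMSO.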

Test [9] deals with Heat shock factor protein 1 (Homo sapiens) (UniProt Q00613). The test can be described thus: ATG_HSE_CIS: Attagene CIS-FACTORIAL HepG2 Assay for human Heat Shock Transcription Factor 1 (HSE) (AID 2282953). The following applies: HepG2 HSE cis-reporter, Attagene RNA transcription; actives raise or lower the signal. Put shortly:
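Using HepG2 with transfected cis-driven reporter constructs, compound effects on endogenous factor activity are scored as reporter mRNA change at 24 h. Detection: RT-PCR, HpaI digestion, capillary electrophoresis; bidirectional fitting to DMSO.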

Test [10] in a line: ATG_MRE_CIS: Attagene CIS-FACTORIAL HepG2 Assay for human Metal Responsive Element (MRE) (AID 2282954). The following applies: HepG2 MRE cis-reporter transcription, Attagene multiplex; actives raise or lower the signal. Put shortly: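 Multiplexed cis-reporter assay in human HepG2 liver cells, 24 h incubation with test chemical. Reporter transcripts measured by RT-PCR and capillary electrophoresis; values from bidirectional curve fitting versus DMSO.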

A short description of test [11]: ATG_PBREM_CIS: Attagene CIS-FACTORIAL HepG2 Assay for human Phenobarbital-responsive Enhancer Module (PBREM) (AID 2282955). Particulars: HepG2 PBREM cis-reporter, Attagene multiplexed transcription; actives raise or lower the signal. An outline of the steps:
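Measures endogenous factor action on a phenobarbital-responsive enhancer module. HepG2 transiently carrying cis reporters, 24 h treatment, mRNA read-out by RT-PCR plus capillary electrophoresis.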

Test [12] deals with Paired box protein Pax-6 (Homo sapiens) (UniProt P26367). The test can be described thus: ATG_Pax6_CIS: Attagene CIS-FACTORIAL HepG2 Assay for human Paired Box 6 (PAX6) (AID 2282956). Particulars: HepG2 CIS-FACTORIAL PAX6 reporter transcription, RNA readout; actives raise or lower the signal. Put shortly: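 Read-out is reporter transcript level, measured by RT-PCR with fluorescent primer extension and capillary electrophoresis after 24 h dosing of transfected HepG2 cells. Activity in either direction fitted relative to DMSO control.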
Sequence of Paired box protein Pax-6 (Homo sapiens) (P26367 whole entry, looked up): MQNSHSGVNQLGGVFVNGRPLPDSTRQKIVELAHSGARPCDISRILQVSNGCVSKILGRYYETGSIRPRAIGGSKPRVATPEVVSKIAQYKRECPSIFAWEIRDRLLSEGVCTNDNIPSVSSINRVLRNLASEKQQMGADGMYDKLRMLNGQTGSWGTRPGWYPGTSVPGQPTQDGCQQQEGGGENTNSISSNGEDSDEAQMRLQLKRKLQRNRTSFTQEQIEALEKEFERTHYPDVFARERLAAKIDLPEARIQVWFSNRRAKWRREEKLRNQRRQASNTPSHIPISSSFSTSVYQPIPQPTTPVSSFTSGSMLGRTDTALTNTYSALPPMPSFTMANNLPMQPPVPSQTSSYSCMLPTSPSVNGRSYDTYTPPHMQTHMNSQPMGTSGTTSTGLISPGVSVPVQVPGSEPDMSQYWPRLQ

Test [13] can be described thus: ATG_PXRE_CIS: Attagene CIS-FACTORIAL HepG2 Assay for human Pregnane X Receptor Element (PXRE) (AID 2282957). Particulars: HepG2 Attagene CIS-FACTORIAL PXRE reporter, mRNA; actives raise or lower the signal. Put shortly: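 Using HepG2 transfected with multiple reporter transcription units, endogenous factor-driven transcription was scored as reporter mRNA after 24 h exposure.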

Test [14] in a line: ATG_PPRE_CIS: Attagene CIS-FACTORIAL HepG2 Assay for human Peroxisome Proliferator-activated Response Element (PPRE) (AID 2282958). The following applies: HepG2 PPRE cis-element reporter, Attagene transcription factor profiling; actives raise or lower the signal. An outline of the steps:
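PPRE activity in HepG2: transient cis-reporter transfection, 24 h compound incubation, reporter mRNA by RT-PCR and CE fluorescence; gain/loss fitted against DMSO.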

Test [15] in a line: ATG_RORE_CIS: Attagene CIS-FACTORIAL HepG2 Assay for human RAR-related Orphan Receptor Element (RORE) (AID 2282959). Particulars: HepG2 Attagene cis-factorial RORE reporter, mRNA; actives raise or lower the signal. Put shortly: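 A 24-hour exposure of transfected HepG2 hepatoma cells precedes RNA isolation and reporter RT-PCR. Labeled products are digested with HpaI and resolved by capillary electrophoresis, with gain or loss of signal scored relative to DMSO.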

Test [16] in a line: ATG_Sox_CIS: Attagene CIS-FACTORIAL HepG2 Assay for human SRY-box transcription factor (SOX) (AID 2282960). Particulars: HepG2 Attagene cis-factorial SOX reporter, mRNA; actives raise or lower the signal. An outline of the steps: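 HepG2, cis reporter units, 24 h exposure. Reporter mRNA: RT-PCR → FAM labelling → HpaI → CE fluorescence. Bidirectional fit vs DMSO.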
The target in test [17] is Transcription factor Sp1 (Homo sapiens) (UniProt P08047). The test can be described thus: ATG_Sp1_CIS: Attagene CIS-FACTORIAL HepG2 Assay for human Specificity Protein 1 (Sp1) (AID 2282961). Particulars: HepG2 Sp1 cis-reporter transcription, actives raise or lower the signal. Put shortly:
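Liver-derived HepG2 cells, cis-element reporter library, 24 h treatment; RNA isolated, cDNA amplified with reporter-specific primers, FAM-labeled fragments sized on capillary analyzer. DMSO baseline, bidirectional curve fit.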

A short description of test [18]: ATG_SREBP_CIS: Attagene CIS-FACTORIAL HepG2 Assay for human Sterol Regulatory Element Binding (SREBP) (AID 2282962). Particulars: HepG2 Attagene cis-factorial SREBP reporter, mRNA; actives raise or lower the signal. An outline of the steps:
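Endogenous SREBP activity read as cis-element-driven reporter transcript in transiently transfected HepG2, 24 h post-dosing; quantified via RT-PCR plus capillary electrophoresis of fluorescent fragments. Gain or loss of signal fitted relative to DMSO baseline.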

Test [19] addresses Signal transducer and activator of transcription 3 (Homo sapiens) (UniProt P40763). As to the kind of experiment: ATG_STAT3_CIS: Attagene CIS-FACTORIAL HepG2 Assay for human Signal Transducer and Activator of Transcription 3 (STAT3) (AID 2282963). The following applies: HepG2, Attagene cis-factorial STAT3 reporter transcription; actives raise or lower the signal. Put shortly:
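Cis-factorial format: endogenous transcription factors in HepG2 drive transfected reporter units. After 24 h treatment, reporter RNA was reverse-transcribed, amplified, FAM-labelled and HpaI-digested before CE analysis; activity scored in both directions against DMSO.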

Test [20] in a line: ATG_TA_CIS: Attagene CIS-FACTORIAL HepG2 Assay for human TA Basal Promoter (AID 2282964). The following applies: HepG2 Attagene CIS-factorial TA basal promoter reporter; actives raise or lower the signal. An outline of the steps: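 Transient MRTU transfection of HepG2 preceded 24 h compound exposure. Reporter mRNA levels were then read by RT-PCR with capillary electrophoresis, and this background-control endpoint was fitted bidirectionally to DMSO.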

Where “and” joins values, the source holds several entries; their conditions need not be identical. Equal values may be shown once. Some compounds were tested as several samples or in several runs, with calls that do not always agree. Calls of active or inactive are those of the source. Rule for the calls: active = hit-call score of the fitted dose curve at least 0.9, where 1 is the maximum; inactive = score below 0.9.

Sequence of Hypoxia-inducible factor 1-alpha (Homo sapiens) (Q16665 whole entry, looked up): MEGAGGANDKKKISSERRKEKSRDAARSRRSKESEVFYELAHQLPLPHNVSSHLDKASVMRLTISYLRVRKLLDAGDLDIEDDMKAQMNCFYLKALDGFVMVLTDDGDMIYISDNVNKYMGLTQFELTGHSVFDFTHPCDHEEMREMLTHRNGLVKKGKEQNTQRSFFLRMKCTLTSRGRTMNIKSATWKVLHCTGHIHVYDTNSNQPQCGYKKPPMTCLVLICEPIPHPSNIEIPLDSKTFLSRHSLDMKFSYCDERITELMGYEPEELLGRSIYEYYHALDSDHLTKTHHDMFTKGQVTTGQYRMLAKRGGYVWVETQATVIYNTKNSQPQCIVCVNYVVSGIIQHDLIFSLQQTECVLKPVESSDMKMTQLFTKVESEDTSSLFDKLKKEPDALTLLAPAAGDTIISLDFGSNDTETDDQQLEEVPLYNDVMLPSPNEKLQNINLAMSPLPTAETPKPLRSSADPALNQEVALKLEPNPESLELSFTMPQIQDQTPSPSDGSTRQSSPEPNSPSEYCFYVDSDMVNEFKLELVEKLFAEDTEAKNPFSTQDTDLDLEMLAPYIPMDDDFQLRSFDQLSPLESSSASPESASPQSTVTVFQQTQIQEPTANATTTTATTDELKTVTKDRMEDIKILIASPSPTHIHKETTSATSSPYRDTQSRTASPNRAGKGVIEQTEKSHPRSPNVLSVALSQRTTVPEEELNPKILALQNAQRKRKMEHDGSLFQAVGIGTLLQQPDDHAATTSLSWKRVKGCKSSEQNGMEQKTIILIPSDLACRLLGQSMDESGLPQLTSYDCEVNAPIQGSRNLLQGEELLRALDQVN
Sequence of Transcription factor Sp1 (Homo sapiens) (P08047 whole entry, looked up, the tested form may be a part): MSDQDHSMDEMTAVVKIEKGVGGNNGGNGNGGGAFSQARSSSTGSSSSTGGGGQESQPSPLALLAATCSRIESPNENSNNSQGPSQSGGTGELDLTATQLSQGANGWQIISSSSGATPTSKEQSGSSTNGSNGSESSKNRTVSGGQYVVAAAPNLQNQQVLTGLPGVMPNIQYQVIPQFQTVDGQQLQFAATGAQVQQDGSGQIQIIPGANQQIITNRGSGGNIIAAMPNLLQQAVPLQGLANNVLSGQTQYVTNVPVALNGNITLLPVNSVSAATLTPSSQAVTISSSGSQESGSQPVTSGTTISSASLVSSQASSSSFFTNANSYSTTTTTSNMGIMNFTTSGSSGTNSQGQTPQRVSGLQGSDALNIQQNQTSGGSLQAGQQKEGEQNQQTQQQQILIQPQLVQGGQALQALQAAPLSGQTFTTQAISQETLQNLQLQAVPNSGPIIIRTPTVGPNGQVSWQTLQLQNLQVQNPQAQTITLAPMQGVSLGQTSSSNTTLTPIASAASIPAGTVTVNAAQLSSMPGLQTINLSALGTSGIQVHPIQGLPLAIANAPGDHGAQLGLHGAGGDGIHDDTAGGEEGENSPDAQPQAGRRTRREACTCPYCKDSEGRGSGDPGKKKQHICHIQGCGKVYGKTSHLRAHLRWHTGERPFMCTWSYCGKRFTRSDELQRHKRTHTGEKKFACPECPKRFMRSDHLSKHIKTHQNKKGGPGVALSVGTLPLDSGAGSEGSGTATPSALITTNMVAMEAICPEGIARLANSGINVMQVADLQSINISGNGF
Sequence of Hepatocyte nuclear factor 6 (Homo sapiens) (Q9UBC0 whole entry, looked up, the tested form may be a part): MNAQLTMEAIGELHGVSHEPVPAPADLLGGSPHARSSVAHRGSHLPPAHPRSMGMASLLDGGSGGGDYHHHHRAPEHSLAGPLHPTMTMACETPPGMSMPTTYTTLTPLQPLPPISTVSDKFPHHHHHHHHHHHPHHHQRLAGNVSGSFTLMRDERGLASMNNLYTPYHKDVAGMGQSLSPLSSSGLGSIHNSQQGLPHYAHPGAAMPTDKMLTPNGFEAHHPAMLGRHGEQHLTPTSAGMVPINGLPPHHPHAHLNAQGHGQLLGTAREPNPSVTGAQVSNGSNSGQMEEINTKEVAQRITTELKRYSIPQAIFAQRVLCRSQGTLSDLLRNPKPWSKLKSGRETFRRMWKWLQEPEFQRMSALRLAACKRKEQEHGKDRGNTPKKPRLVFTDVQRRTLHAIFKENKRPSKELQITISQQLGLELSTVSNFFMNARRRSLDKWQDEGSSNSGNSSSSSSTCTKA
Sequence of Signal transducer and activator of transcription 3 (Homo sapiens) (P40763 whole entry, looked up): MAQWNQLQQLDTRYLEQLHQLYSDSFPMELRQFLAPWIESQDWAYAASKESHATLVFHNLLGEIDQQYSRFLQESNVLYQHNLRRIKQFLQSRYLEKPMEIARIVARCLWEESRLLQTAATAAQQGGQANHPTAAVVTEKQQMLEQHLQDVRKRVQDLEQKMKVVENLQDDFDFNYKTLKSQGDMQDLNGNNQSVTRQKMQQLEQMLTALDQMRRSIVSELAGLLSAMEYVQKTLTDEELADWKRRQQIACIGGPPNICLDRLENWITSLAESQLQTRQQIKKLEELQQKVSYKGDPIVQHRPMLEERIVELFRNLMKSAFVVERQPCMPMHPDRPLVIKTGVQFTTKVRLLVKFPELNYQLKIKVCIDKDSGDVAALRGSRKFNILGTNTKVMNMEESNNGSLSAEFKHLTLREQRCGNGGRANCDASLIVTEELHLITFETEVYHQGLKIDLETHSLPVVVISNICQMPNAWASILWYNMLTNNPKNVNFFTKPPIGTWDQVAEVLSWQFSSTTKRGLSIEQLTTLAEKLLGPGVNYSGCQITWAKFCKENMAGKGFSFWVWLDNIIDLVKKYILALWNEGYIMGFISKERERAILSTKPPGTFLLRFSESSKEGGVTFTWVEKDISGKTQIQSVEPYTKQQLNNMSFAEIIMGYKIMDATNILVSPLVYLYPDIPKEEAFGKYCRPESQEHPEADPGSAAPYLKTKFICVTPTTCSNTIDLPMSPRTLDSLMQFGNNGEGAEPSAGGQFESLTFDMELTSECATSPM
Sequence of Heat shock factor protein 1 (Homo sapiens) (Q00613 whole entry, looked up): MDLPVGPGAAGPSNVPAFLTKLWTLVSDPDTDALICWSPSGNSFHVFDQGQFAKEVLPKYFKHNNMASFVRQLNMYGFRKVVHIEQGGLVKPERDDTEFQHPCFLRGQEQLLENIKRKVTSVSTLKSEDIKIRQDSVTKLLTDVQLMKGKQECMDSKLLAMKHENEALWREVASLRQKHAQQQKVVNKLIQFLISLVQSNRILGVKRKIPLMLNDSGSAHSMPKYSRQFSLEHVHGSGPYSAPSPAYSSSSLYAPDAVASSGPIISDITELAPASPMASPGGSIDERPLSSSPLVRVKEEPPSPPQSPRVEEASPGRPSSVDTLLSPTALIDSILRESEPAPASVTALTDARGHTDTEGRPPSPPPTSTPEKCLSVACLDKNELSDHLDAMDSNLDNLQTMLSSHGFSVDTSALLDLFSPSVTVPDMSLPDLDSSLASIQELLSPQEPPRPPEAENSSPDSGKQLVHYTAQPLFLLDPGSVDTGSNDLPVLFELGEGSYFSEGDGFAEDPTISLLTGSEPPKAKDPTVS
Sequence of Bile acid receptor (Homo sapiens) (Q96RI1 whole entry, looked up): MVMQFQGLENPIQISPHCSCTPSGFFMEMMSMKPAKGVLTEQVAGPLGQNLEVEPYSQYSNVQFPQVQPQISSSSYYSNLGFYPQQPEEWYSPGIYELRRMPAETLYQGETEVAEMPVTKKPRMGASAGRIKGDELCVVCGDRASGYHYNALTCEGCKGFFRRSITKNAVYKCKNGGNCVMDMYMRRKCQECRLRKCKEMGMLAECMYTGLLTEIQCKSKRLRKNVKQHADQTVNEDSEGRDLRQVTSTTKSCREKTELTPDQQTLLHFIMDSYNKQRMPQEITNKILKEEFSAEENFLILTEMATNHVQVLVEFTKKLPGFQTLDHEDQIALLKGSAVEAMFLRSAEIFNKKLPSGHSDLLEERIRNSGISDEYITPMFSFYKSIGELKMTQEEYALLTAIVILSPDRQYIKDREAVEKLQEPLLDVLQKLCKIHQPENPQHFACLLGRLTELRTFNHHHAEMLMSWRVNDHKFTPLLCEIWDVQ

Regarding `CCCCCCCCCCCCc1ccccc1S(=O)(=O)O`, the compound was called inactive in test [1], in test [2], in test [3], in test [4], in [5] and in test [6]. Besides, the compound was called inactive in test [7], in [8], in test [9], in test [10], in test [11] and in [12]. Further, the compound was classed as inactive in test [14], in test [15], in test [16], in [17], in test [18] and in [19]. In addition, the compound was called inactive in test [20]. In addition, in test [13], the concentration at half-maximal activity (AC50) (in general, the midpoint of the concentration-response curve, whichever way the signal moves) is 4.41 µM (active).
As to `CCCOc1sc(C(=O)N2CCC(c3cc(CN)ccc3F)CC2)c(C)c1Br`, the compound was called inactive in test [1], in [3], in test [4], in test [5], in test [6] and in test [8]. Also, the compound was classed as inactive in test [9], in test [10], in [11], in [12], in [14] and in test [15]. The outcome in test [16], in test [17], in [19] and in [20] was inactive. The AC50 is 1.12 µM (active) in [2], 3.7 µM (active) in [7], 2.09 µM (active) in test [13] and 3.7 µM (active) in test [18].
Regarding `CCCCOCCO`, the compound was called inactive in test [1], in [2], in test [3], in test [4], in test [5] and in test [7]. The result in test [8], in [9], in test [10], in test [11], in test [12] and in [13] was inactive. Further, the result in test [14], in [15], in test [16], in test [17], in test [18] and in [19] was inactive. In addition, in test [20], the compound was called inactive.
As to `CCC(=C(c1ccc(O)cc1)c1ccc(OCCN(C)C)cc1)c1ccccc1`, the AC50 in test [1] was 11.2 µM (active); in test [2], 1.45 µM (active); in test [3] it was 13.1 µM (active); in [4], 9.63 µM (active); in [7] it was 4.12 µM (active); in test [8] it was 11.1 µM (active). The AC50 in test [9] is 12.1 µM (active) and 12.3 µM (active); in test [10], 7.1 µM (active) and 9.34 µM (active); in [11], 7.1 µM (active) and 11.2 µM (active); in test [12] it was 7.1 µM (active) and 9.41 µM (active); in test [13], 1.05 µM (active) [middle of 4 runs]; in test [16] it was 7.1 µM (active) and 11.3 µM (active). Besides, the AC50 in test [17] is 13.4 µM (active); in test [18] it was 3.6 µM (active); in test [20] it was 10 µM (active). Further, the outcome in [1], in test [2], in test [3], in test [4], in [5] and in [7] was inactive. In addition, the call in test [8], in [9], in test [10], in test [11], in [12] and in [14] was inactive. The outcome in test [16], in test [17], in test [18], in test [19] and in test [20] was inactive.
Consider `CC(C)(C)c1cccc(C(C)(C)C)c1O`, for which the compound was classed as inactive in [1], in test [2], in [3], in test [5], in test [6] and in test [8]. For the same compound, the compound was classed as inactive in test [9], in test [11], in [13], in test [14], in test [16] and in test [18]. Moreover, the compound was called inactive in test [19] and in test [20]. Further, the AC50 is 162 µM (active) in test [4]; 173 µM (active) in test [7]; 158 µM (active) in test [10]; 162 µM (active) in test [12]; 165 µM (active) in test [17].
